In PubChem BioAssay (NCATS):
“And” between values parts separate entries of the source, which are not always exact repeats. Equal values may be shown once. Inconclusive results are not listed. The source made the active and inactive calls. Unless noted, calls follow the shape of the dose curve; as a rule, active = well fitted curve in either direction with a large enough effect (not every such curve was filed as active); inconclusive = small, poorly fitted or top-dose-only effect, or another doubt; inactive = flat fitted curve, though single readings scatter.

Tests used:
[1] = AP1 Signaling Pathway (AID 357); conditions: ME-180 AP-1-bla reporter, EGF-induced, beta-lactamase ratio, 5 h; also: % is scaled to controls: 0 for no effect and ±100 for the full control effect
How it was run: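 AP-1-bla ME-180 cells with beta-lactamase reporter under AP-1 response element, stimulated with EC50 EGF; compounds titrated, 5 hours at 37 degrees Celsius. CCF4 read at 460/530 nm ratio; positive and negative modulators judged by AC50.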

[2] = target: Cytochrome P450 1A2 (Homo sapiens) (UniProt P05177); experiment: p450-cyp1a2 (AID 410; calls by dose curve; also: potency is read from the fitted curve at half-maximal effect;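 as to activity change, negative = inhibition: -100% = full effect of reference inhibitor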); conditions: recombinant CYP1A2, luciferin-ME demethylation, luminescence; series mostly up to 57 µM
How it was run: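 Human CYP1A2 (20nM) demethylated Luciferin-ME at its Km (100uM) in 100mM KPO4. After 10 min compound preincubation, NADPH regeneration ran the reaction 60 min at room temperature. Luciferin was read by luminescence, normalized to 57 uM furafylline.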

[3] = NFAT Signaling Pathway (AID 444); conditions: Jurkat NFAT-bla M1, carbachol, beta-lactamase ratio, 5 h;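 also: carbachol stimulus at about its EC50 of 1 µM final; % is scaled to controls: 0 for no effect and ±100 for the full control effect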
How it was run: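 Read-out: CCF4 FRET ratio (460 nm/530 nm) after 1 h RT dye loading, used for %activity and AC50 from titration series. Cells: Jurkat NFAT-β-lactamase/M1 line, treated with compound plus 1 uM carbachol for 5 h, 37 °C.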

[4] = Stat Signaling Pathway (AID 446); conditions: ME-180 (cervical carcinoma) SIE beta-lactamase reporter, IL-6 stimulated, 5 h;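 also: ME-180 cervical cancer cells given 40 pM IL-6 alongside compound; SIE-controlled beta-lactamase reporter measured as 460/530 nm FRET emission ratio; % is scaled to controls: 0 for no effect and ±100 for the full control effect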
How it was run: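 IL-6/STAT signaling read in ME-180 cells via an SIE beta-lactamase reporter. Stimulus was 40 pM IL-6 (its AC50) for 5 hrs, so both activation and inhibition register.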

[5] = target: Glucocorticoid receptor (Homo sapiens) (UniProt P04150); experiment: GR-GFP Redistribution (AID 450;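 active = compounds whose dose series gives a full or clear partial fitted curve of increased nuclear translocation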; also: potency is read from the fitted curve at half-maximal effect); conditions: U2OS GR-GFP nuclear translocation, laser cytometry, 2 h
[6] = target: Glucocorticoid receptor (Homo sapiens) (UniProt P04150); experiment: GR-EFC Redistribution (AID 451; calls by dose curve; also: potency is read from the fitted curve at half-maximal effect); conditions: CHO-K1 GR-EFC translocation, beta-gal luminescence, 2 h
How it was run: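 Translocation of GR-ED fusion to nuclear EA restores b-gal, read by luminescence after 1 h room-temperature detection. Engineered CHO-K1 biosensor cells, 1,000/well, exposed 2 h at 37 C to titrations up to 46 uM final.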

[7] = target: Mitogen-activated protein kinase 10 (Mus musculus) (UniProt Q61831); experiment: JNK3 AlphaScreen Assay (AID 530); conditions: JNK3 lysate, c-Jun phosphorylation; series mostly up to 57.1 µM;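 also: kinase came from lysate of stimulated human HepG2 cells; signal reports phosphorylation of biotinylated GST-cJun 1-79 at Ser73 with 10 µM ATP; % is scaled to controls: 0 for no effect and ±100 for the full control effect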
How it was run: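 Room-temperature AlphaScreen kinase assay; pre-activated HepG2 lysate as JNK3 source, biotin-GST-cJun(1-79) substrate, 10 uM ATP, compound 15 min preincubation.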

[8] = target: Lysosomal acid glucosylceramidase (Homo sapiens) (UniProt P04062); experiment: Glucocerebrosidase-p2 (AID 348; in the data active = potency below about 10 µM; also: potency is read from the fitted curve at half-maximal effect); conditions: purified GBA, blue fluorogenic substrate, 40 min
How it was run: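 Compounds titrated from 0.6 nM upwards against 0.2 nM enzyme in pH 5.9 citric acid/KH2PO4, taurocholate, tween-20; blue fluorogenic substrate 80 uM, 40 min room temperature, stopped and read Ex 365/Em 440 for AC50.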

[9] = at 38 µM (top of the series) unless noted

Chain of Glucocorticoid receptor (Homo sapiens) (P04150 whole entry, looked up, the tested form may be a part): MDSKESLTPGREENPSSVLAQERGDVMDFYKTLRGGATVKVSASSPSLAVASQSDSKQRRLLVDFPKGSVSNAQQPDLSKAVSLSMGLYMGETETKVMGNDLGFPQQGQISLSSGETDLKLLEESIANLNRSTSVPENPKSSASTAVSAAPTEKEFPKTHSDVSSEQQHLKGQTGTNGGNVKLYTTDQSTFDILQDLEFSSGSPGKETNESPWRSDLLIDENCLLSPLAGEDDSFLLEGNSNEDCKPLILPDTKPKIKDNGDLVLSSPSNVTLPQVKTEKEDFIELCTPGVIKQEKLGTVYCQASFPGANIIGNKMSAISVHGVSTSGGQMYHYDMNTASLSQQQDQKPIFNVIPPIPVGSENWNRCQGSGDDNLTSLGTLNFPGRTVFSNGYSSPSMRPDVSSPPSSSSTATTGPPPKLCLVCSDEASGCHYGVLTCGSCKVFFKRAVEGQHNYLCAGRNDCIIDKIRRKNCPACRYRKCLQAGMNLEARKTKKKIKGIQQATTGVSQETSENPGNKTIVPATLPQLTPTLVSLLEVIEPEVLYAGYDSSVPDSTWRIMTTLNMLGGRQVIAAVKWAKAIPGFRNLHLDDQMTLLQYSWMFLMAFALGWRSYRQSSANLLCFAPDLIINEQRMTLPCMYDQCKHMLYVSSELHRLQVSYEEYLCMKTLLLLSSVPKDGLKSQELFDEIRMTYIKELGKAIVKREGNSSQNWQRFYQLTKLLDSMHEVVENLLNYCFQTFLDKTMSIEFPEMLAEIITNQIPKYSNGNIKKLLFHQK
Chain of Cytochrome P450 1A2 (Homo sapiens) (P05177 whole entry, looked up): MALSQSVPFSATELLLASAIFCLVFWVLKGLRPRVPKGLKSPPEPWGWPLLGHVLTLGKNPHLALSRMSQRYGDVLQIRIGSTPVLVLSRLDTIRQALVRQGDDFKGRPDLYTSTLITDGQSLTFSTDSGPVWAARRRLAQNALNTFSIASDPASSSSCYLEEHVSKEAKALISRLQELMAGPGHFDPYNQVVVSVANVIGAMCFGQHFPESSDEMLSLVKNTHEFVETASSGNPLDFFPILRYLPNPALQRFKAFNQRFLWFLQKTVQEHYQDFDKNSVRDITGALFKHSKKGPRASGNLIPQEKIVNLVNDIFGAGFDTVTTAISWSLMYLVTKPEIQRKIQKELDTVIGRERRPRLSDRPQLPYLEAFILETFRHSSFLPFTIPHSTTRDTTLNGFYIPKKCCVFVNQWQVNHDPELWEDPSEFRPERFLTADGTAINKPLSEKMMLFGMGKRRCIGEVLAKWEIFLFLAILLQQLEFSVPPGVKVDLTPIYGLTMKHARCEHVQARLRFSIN
Chain of Lysosomal acid glucosylceramidase (Homo sapiens) (P04062 whole entry, looked up): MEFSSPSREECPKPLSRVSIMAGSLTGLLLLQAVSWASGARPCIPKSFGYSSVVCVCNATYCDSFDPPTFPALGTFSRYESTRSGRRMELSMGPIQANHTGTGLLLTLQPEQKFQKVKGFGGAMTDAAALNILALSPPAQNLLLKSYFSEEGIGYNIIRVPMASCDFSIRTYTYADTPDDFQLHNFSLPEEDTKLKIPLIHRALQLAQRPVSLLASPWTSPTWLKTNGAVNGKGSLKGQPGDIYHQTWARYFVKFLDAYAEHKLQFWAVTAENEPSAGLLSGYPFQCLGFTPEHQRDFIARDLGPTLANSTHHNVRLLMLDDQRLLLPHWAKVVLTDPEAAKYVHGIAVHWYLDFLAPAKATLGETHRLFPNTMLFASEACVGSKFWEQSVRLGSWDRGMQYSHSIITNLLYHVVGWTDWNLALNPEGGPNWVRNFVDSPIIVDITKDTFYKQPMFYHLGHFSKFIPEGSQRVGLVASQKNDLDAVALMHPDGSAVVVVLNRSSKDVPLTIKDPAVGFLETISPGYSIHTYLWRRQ

O=C(O)c1cc(=O)c2c(Cl)cc(Cl)cc2[nH]1
inactive: activity change, negative = inhibition ([1]; at 38 µM (top of the series)) -8.48% | Potency [2] | activity change, negative = inhibition [3, 9] 0.544% | activity, negative = inhibition ([4]; at 38 µM (top of the series)) 15.7% | Potency [5] > 46 µM | Potency [6] > 46 µM

CN1CCc2cc(NC(=O)Nc3cccnc3)ccc21
inactive: activity change, negative = inhibition ([1]; at 38 µM (top of the series)) -1.43% | activity change, negative = inhibition [3, 9] 4.73% | activity, negative = inhibition ([4]; at 38 µM (top of the series)) 4.31% | Potency [5] > 46 µM | Potency [6] > 46 µM | Potency [7]
active: Potency [2] 79.4 nM

COc1cc2c(CCNC(C)=O)c[nH]c2cc1Cl
active: Potency [2] 1 µM and 126 nM
inactive: activity change, negative = inhibition ([1]; at 38 µM (top of the series)) -0.206% | activity change, negative = inhibition [3, 9] -9.13% | activity, negative = inhibition ([4]; at 38 µM (top of the series)) -15.8% | Potency [5] > 46 µM | Potency [6] > 46 µM | Potency [7]

NCCSSCCN
inactive: Potency [8] > 11.4 µM | activity change, negative = inhibition ([1]; at 7.69 µM (top of the series)) -2.06% | activity change, negative = inhibition ([1]; at 38 µM (top of the series)) -9.31% | Potency [2] | activity change, negative = inhibition ([3]; at 7.69 µM (top of the series)) 0.926% | activity change, negative = inhibition ([3]; at 38 µM (top of the series)) -3.66% | activity, negative = inhibition ([4]; at 7.69 µM (top of the series)) -10% | activity, negative = inhibition ([4]; at 38 µM (top of the series)) -21.5% | Potency [5] > 46 µM | Potency [6] > 46 µM and > 9.22 µM | Potency [7]

CC(=O)SCC[N+](C)(C)C
inactive: activity change, negative = inhibition ([1]; at 38 µM (top of the series)) 9.91% | Potency [2] | activity change, negative = inhibition [3, 9] 9.71% | activity, negative = inhibition ([4]; at 38 µM (top of the series)) 1.77% | Potency [5] > 46 µM | Potency [6] > 46 µM | Potency [7]

Cc1nc2sccn2c(=O)c1CCN1CCC(=C(c2ccccc2)c2ccc(F)cc2)CC1
inactive: activity change, negative = inhibition ([1]; at 17.2 µM (top of the series)) -10.2% | activity change, negative = inhibition ([1]; at 38 µM (top of the series)) 8.49% | activity, negative = inhibition ([4]; at 17.2 µM (top of the series)) -13.7% | activity, negative = inhibition ([4]; at 38 µM (top of the series)) 13.4% | Potency [5] > 46 µM and > 20.6 µM | Potency [6] > 46 µM | Potency [7]

CC(C)Cc1ccc([C@H](C)C(=O)O)cc1
inactive: activity change, negative = inhibition ([1]; at 17.2 µM (top of the series)) -1.53% | activity change, negative = inhibition ([1]; at 38 µM (top of the series)) -1.91% and 13.2% | Potency [2] | activity change, negative = inhibition ([3]; at 17.2 µM (top of the series)) -2.57% | activity change, negative = inhibition ([3]; at 38 µM (top of the series)) -3.84% and 2.4% | activity, negative = inhibition ([4]; at 17.2 µM (top of the series)) -0.514% | activity, negative = inhibition ([4]; at 38 µM (top of the series)) -0.822% and 26.9% | Potency [5] > 46 µM and > 20.6 µM | Potency [6] > 46 µM and > 20.6 µM | Potency [7]
